Sampled rows, rich in hits. Any-hit rate of the full collection: about 5.9%.
Gal4-VP16 FLuc: inhibits Gal4-VP16 luciferase reporter, ROR gamma counter-screen; Drosophila S2 Gal4-VP16 UAS-luciferase, luminescence, 20 h; Potency, µM (titrated, usually from 53.6 µM), for inactives: at the top dose activity, negative = inhibition, hits mostly inhibitors; 310,000 tested, 3.5% active; AID 2546;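 note: Gal4-VP16 expression switched on by copper sulfate through the metallothionein promoter; % is set by controls: 0 for no effect and ±100 for the full control effect; nearly all actives have a fitted effect of over 50% in size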
GLP1R cytotox: cytotoxicity counter-screen for GLP-1 receptor inverse agonists; HEK293 cAMP-luciferase reporter cells, luminescence, 24 h; Potency, µM (doses to about 38.3 µM), for inactives: at the top dose activity change, negative = inhibition, actives largely listed as inhibitors; 410,000 tested, 0.13% active; AID 624418;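 note: loss of luciferase light is scored as toxicity; % is set by controls: 0 for no effect and ±100 for the full control effect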
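Luminescence readout: signal drop marks cytotoxicity. Plated cells grew 12 h at 37 °C, 5% CO2, received 23 nL compound for 24 h, then got luciferase reagent, read after 12 min at RT.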
GLP1R ag: activates the human GLP-1 receptor; Potency, µM (highest dose often 45.6 µM), without a hit: at the top dose activation, most hits filed as activators; HEK293 GLP-1R CRE-luciferase, luminescence, 4-6 h; cells express a hypersensitive GLP-1R form; AID 624172; 380,000 tested, 0.007% active; P43220; note: % of control where 0% means no effect
GLP1R inv ag: inverse agonists of human GLP-1 receptor. P43220. AID 624417. HEK293 GLP-1R CRE-luciferase, luminescence, 24 h; GLP-1R form is constitutively active. 410,000 tested, 1.6% active. Potency, µM (highest dose often 38.3 µM), for inactives: at the highest dose activity change, negative = inhibition, most hits filed as inhibitors; note: % is set by controls: 0 for no effect and ±100 for the full control effect; nearly all actives have a fitted effect of over 55% in size
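Seeding at 200 cells/uL, 12 h culture, 24 hr compound treatment, then luciferase reagent and a luminescence read; cells are HEK293 stably expressing a constitutively active GLP-1R plus cAMP-responsive luciferase.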
RORgamma inh: blocks mouse ROR gamma transcriptional activity; P51450; Drosophila S2 Gal4-RORgamma UAS-luciferase reporter, 20 h; Potency, µM (highest dose often 53.6 µM), without a hit: at the highest dose activity change, negative = inhibition, hits mostly inhibitors; 310,000 tested, 5.4% active; AID 2551; note: % is set by controls: 0 for no effect and ±100 for the full control effect; nearly all actives have a fitted effect of over 60% in size
Target sequence (P51450 whole entry, looked up, the tested form may be a part): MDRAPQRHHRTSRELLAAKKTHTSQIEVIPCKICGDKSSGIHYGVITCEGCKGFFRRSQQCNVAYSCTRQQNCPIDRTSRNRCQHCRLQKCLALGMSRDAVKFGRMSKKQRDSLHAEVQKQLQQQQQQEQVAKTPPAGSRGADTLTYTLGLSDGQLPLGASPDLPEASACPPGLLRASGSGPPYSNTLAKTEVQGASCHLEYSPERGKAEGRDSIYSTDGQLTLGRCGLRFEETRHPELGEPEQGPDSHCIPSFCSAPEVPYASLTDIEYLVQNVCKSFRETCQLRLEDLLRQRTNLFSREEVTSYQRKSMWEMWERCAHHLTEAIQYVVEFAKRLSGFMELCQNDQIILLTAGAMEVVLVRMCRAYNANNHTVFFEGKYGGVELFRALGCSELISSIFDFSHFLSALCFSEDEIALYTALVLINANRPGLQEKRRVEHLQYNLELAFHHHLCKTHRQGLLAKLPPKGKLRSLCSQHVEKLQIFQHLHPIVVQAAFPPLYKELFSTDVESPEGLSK
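Compounds are pin-transferred onto Drosophila Schneider cells expressing a copper-inducible Gal4–ROR gamma transactivation domain fusion. After 1 hr, copper sulfate is added to 700 uM final; luciferase is read 20 hr later.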
An asterisk follows results filed as active; ? = inconclusive; / = no result given; [ ] = another dose, or the depositor's remark. Calls come from the whole dose curve; as a rule, active = well fitted curve in the direction sought with a large enough effect; inconclusive = small, poorly fitted or top-dose-only effect, or another doubt; inactive = no such curve, though single readings can be large; an effect the other way counts as inactive or inconclusive. Potency is the fitted concentration of half-maximal effect.

SMILES | Gal4-VP16 FLuc | GLP1R cytotox | GLP1R ag | GLP1R inv ag | RORgamma inh
CCOCCCNC(=O)c1cc(Sc2ccc(C)cc2)nc2ccccc12 | -3% | 1% | 9% | 10µM* | 20%
COc1ccccc1CNC(=S)Nc1ccc(F)cc1 | 6.3µM* | ? | -5% | ? | 7.9µM*
Brc1csc2ncccc12 | -7% | -2% | -2% | 18% | -3%
Cc1cc(C)c(C#N)c(SCc2nnc(-c3ccccc3)o2)n1 | ? | 115% | -38% | -61% | ?
Nc1ccc(C(=O)N2N=C(c3ccccc3)CC2(O)C(F)(F)F)cc1 (stereo not drawn) | -18% | -5% | 13% | -26% | 10µM*
N#CCN1C(=S)N=C(Nc2cccc(Cl)c2)C12CCCCC2 | ? | 76% | 1% | -14% | 2.8µM*
COc1cccc(NC(=S)NNC(=O)C(C)n2nc(C)c([N+](=O)[O-])c2C)c1 (stereo not drawn) | -18% | 3% | 7% | 5% | ?
Cc1ccccc1NC(=S)NCCO | -3% | 4% | 2% | 13% | 24%
CN(C(=O)CSc1nc2ccc(NC(=O)c3cccc(F)c3)cc2s1)c1ccccc1 | / | ? | / | 5.6µM* | /
COc1ccc(-c2nc(SCC(=O)NC3CCCC3)c(-c3ccc(F)cc3)[nH]2)cc1 | / | -14% | / | ? | /
COc1ccc(CNC(=O)c2cc3ccccn3n2)cc1OC | / | 1% | / | 48% | /
O=C(O)C1CCCCC1C(=O)Nc1ccccc1F (stereo not drawn) | 0% | 0% | 1% | 10% | 12%
CCc1cccc(NC(=O)Cn2c(=O)ccc3cc(S(=O)(=O)N4CCC(C)CC4)ccc32)c1 | / | 0% | 0% | 9% | /
Cc1ccc2c(=O)cc(CSc3ncn[nH]3)[nH]c2c1C | / | -13% | / | -22% | /
CCCCCCN(C(=O)CCCCCN1C(=O)NC(C2CC2)C(C(=O)OCc2ccccc2)=C1C)C(C(=O)NCCCC)c1ccc(OCC(=O)OC)c(C(=O)OC)c1 (stereo not drawn) | -6% | / | / | / | 9%
Cc1cc(NC(c2cccnc2)c2ccc3cccnc3c2O)no1 (stereo not drawn) | 6.3µM* | ? | 2% | ? | 4µM*
O=S(=O)(c1ccccc1)c1ncc(C(F)(F)F)cc1Cl | 16µM* | 14%[7.66 µM] | -2% | 15%[7.66 µM] | 8.9µM*
Cn1c(=O)c2c(nc(N/N=C/c3ccc(OC(=O)c4ccco4)cc3)n2Cc2ccc(F)cc2)n(C)c1=O | 18µM* | 7% | 4% | 13% | -11%
CCN(CC)c1ccc(/C=N/NC(=O)c2nnn(-c3nonc3N)c2C(C)C)c(O)c1 | 5µM* | 128% | 10% | ? | 3.5µM*
CCOC(=O)c1ccc(N2C(=O)C=CC2=O)cc1 | 7.1µM* | ? | -15% | 0% | 10%
C=CCc1ccccc1OCCSc1nc(-c2cccs2)nc2cc(=O)[nH]n12 | / | -7% | / | -5% | /
O=C1[C@H]2O[C@@H]2[C@@H](O)[C@H]2[C@H]1CCn1c(=O)n(Cc3cc4c(cc3Cl)OCO4)c(=O)n12 | 11%[10 µM] | / | / | / | 0%[10 µM]
COc1ccc(C2NC(c3ccc(OC)cc3)C(c3ccccc3)C(=O)C2c2ccccc2)cc1 (stereo not drawn) | 7% | 23% | 0% | 5.6µM* | -8%
Cn1c(O)c(/C=N/NC(=O)c2cc3ccccc3cc2O)c2ccccc21 | ? | 37% | 1% | ? | 7.9µM*
Cc1cccc(C)c1NC(=O)CN(C)C(C)C(=O)Nc1ccccc1-c1ccccc1 (stereo not drawn) | -10% | -4% | -7% | -45% | 26%
SMILES | Gal4-VP16 FLuc | GLP1R cytotox | GLP1R ag | GLP1R inv ag | RORgamma inh
Cc1ccc2c(c1[N+](=O)[O-])C(=O)c1ccccc1C2=O | ? | / | / | / | 0%
O=C(CCN1C(=O)/C(=C/c2ccco2)SC1=S)Nc1ccc(C(=O)O)c(O)c1 | 5% | ? | 6% | 3% | 9%
CC(=O)c1cccc(NC(=S)NCc2ccco2)c1 | 1% | -30% | -5% | -17% | -4%
CC(C)N1CC(O)=C(c2nc3ccccc3[nH]2)C1=N | -6% | -7% | 5% | 1% | -18%
S=C(NCc1cccnc1)Nc1ccc2c(c1)OCO2 | 1% | -13% | -3% | 0% | -12%
CCC1=NN(C(=O)CCc2ccccc2O)C(O)(C(F)(F)F)C1 (stereo not drawn) | ? | -15% | 14% | -18% | 10µM*
N#C/C(=C(/O)COC(=O)CSc1ccc(Cl)cc1)c1nc2ccccc2[nH]1 | 11µM* | 8.9µM* | -18% | ? | 10µM*
CC(C)CC(CSc1ccc(Br)cc1)N1CCN(CC(C)C)CCC1=O (stereo not drawn) | -10% | / | / | / | 13%
CC1(C)Cc2ccccc2C(NNC(=O)c2ccccc2)=N1 | -8% | -1%[7.66 µM] | -1% | -18%[7.66 µM] | -12%
CC(C)(C)c1ccccc1NC(=S)NC1CCCCC1 | 6.3µM* | ? | 7% | ? | 1.8µM*
CC(=O)C1(O)Cc2c(O)c3c(c(O)c2C(OC2CC(N)C(O)C(C)O2)C1)C(=O)c1c(O)cccc1C3=O (stereo not drawn) | ? | / | -12% | / | 11µM*
O=C(c1ccc(-c2ccc([N+](=O)[O-])cc2)o1)N1CCCCC1 | 16µM* | -21% | 17% | 2% | ?
CCOc1ccc(-n2ccnc2SCC(=O)Nc2nnc(CC)s2)cc1 | 4% | 1% | 5% | 1% | 10µM*
COc1ccc(C)cc1NC(=S)N1CCN(c2ccccn2)CC1 | ? | 1% | 19% | 19% | ?
CCN1CCSc2ccc(C(=O)NCc3cccc(Br)c3)cc21 | -4% | 2% | 18% | 10µM* | -3%
COc1cc(NC(=O)C(=O)NNC(=O)C2CCCCC2)c(OC)cc1Cl | ? | ? | -3% | ? | ?
CC(C)c1ccc(NC(=S)N2CCN(S(=O)(=O)c3ccccc3)CC2)cc1 | ? | -13% | -3% | ? | 11µM*
CCCCCCCNC1=CC(=O)CC(c2ccccc2)C1 (stereo not drawn) | ? | -26% | 7% | 11µM* | ?
Oc1c(Cl)cc(Cl)cc1Sc1cc(Cl)cc(Cl)c1O | 13µM* | / | -5% | / | ?
O=[N+]([O-])c1ccc(N/N=C2/CCCCC2c2ccccn2)cc1 (stereo not drawn) | -17% | -2% | 7% | 1.3µM* | -2%
CC(=O)N1CCC[C@@]2(CCN(C(=O)Nc3ccccc3)C2)C1 | -2% | / | / | / | 6%
CS(=O)(=O)c1ccc(-c2nnc(NC(=O)c3cccc(N4C(=O)CCC4=O)c3)o2)cc1 | / | -3% | 3% | 0% | /
Cc1c(Cl)cccc1NC(=O)CCn1c(=O)c2cccn2c2ccccc21 | / | -10% | / | 0% | /
CCn1ccc(=N)cc1 | 16µM* | -7% | 1% | -6% | 5%
CC(=O)Nc1ccc(NC(=O)CCCc2ccccc2)cc1 | -4% | 5% | -3% | -3% | 0%
CC(=O)OCC1OC(C#CCC2CCCCC2)C=CC1OC(C)=O (stereo not drawn) | -13%[10 µM] | / | / | / | ?
COc1ccc(/C=C/C(=O)ONC2=NCCCCC2)cc1OC | -24% | ? | 18% | 173% | 11µM*
